Values without a mark were called inactive. The source made the active and inactive calls. Rule as the data show it, unless noted: active = inhibition above about 42%; inactive = the rest.
Key:
[1] = StAR promoter reporter inhibitors, counter-screen for LRH-1 inverse agonist project, cell-based, luminescence, high throughput (AID 651611; in the data active = inhibition above about 28%); details: StAR promoter luciferase reporter counterscreen, at 3.6 µM, hits give high values
[2] = target: Nuclear receptor subfamily 5 group A member 2 (Homo sapiens) (UniProt O00482); assay: LRH-1 (NR5A2) inverse agonists, retest, confirmation, cell-based, luminescence (AID 651613); details: cell-based LRH-1 luciferase reporter, inverse agonism; at 3.6 µM; hits give high values;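 also: HEK293T cells co-transfected with LRH-1 and StAR promoter luciferase reporter; 0% = vehicle wells and 100% = parental cells lacking receptor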
[3] = target: Steroidogenic factor 1 (Homo sapiens) (UniProt Q13285); assay: SF1 (NR5A1) inverse agonists, counter-screen for LRH-1 inverse agonist project, cell-based, luminescence, high throughput (AID 651614; in the data active = inhibition above about 44%;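 also: cells cotransfected with StAR promoter reporter and SF1 expression vector; 0% = vehicle on cells with receptor and 100% = vehicle on cells lacking receptor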); details: cell-based SF1 luciferase reporter, at 3.6 µM, hits give high values
[4] = VP16 transactivation reporter inhibitors, counter-screen for LRH-1 inverse agonist project, cell-based, luminescence, high throughput (AID 651615; in the data active = inhibition above about 33%); details: Gal4-VP16 luciferase reporter cells, at 3.6 µM, hits give high values

Chain of Nuclear receptor subfamily 5 group A member 2 (Homo sapiens) (O00482 whole entry, looked up): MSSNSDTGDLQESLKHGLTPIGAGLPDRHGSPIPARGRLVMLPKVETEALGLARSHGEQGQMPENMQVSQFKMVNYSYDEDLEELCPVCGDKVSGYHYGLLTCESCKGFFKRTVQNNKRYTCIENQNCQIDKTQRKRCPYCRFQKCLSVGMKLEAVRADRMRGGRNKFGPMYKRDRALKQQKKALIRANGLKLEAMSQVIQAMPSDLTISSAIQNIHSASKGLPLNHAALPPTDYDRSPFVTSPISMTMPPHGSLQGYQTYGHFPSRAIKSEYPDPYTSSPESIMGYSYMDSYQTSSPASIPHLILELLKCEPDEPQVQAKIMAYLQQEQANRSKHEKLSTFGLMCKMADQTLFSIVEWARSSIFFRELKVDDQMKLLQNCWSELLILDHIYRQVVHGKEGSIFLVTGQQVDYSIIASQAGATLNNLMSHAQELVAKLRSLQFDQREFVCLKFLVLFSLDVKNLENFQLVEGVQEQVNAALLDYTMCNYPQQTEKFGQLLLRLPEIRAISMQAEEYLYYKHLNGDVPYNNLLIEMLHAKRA
Chain of Steroidogenic factor 1 (Homo sapiens) (Q13285 whole entry, looked up, the tested form may be a part): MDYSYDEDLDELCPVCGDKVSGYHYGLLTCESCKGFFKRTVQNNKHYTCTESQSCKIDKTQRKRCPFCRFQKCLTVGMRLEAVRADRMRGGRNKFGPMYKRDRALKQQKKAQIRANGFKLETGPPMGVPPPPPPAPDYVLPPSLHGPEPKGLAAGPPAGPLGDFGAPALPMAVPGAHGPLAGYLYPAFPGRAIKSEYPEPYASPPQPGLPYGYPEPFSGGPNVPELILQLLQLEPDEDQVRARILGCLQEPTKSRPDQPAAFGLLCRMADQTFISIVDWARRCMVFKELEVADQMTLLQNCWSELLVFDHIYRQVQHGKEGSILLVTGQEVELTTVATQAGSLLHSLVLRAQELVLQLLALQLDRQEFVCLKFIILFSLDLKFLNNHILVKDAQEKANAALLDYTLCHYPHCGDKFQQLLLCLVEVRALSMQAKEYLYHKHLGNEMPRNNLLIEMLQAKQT

| SMILES | inhibition [1] | inhibition [2] | inhibition [3] | inhibition [4] |
| --- | --- | --- | --- | --- |
| CCCCc1c(O)nc(SCC(=O)Nc2ccc3c(c2)CCC3)[nH]c1=O | 6.25% | 37.2% | 51.8% (active) | 0.43% |
| COc1cc(N)c(Cl)cc1C(=O)OCC(=O)N1c2ccccc2NC(=O)C1(C)C | 11.8% | 19.4% | 11.5% | -12.3% |
| Nc1ccc(Nc2ccncc2[N+](=O)[O-])cc1 | 2.61% | 65.6% (active) | 61.9% (active) | 15.7% |
| Cc1c(C(=O)Nc2ccc(Cc3ccncc3)cc2)cccc1[N+](=O)[O-] | -10.9% | 56.2% (active) | 49.9% (active) | 19.6% |
| CCOC(=O)c1c(NC(=O)/C=C/C(=O)O)sc(C)c1-c1ccc(Cl)cc1 | 6.09% | 59.2% (active) | 48.9% (active) | 5.25% |
| OC[C@@H]1CN(Cc2ccc(-c3ccccc3)cc2)C[C@H](n2cnc3c(NCc4ccco4)ncnc32)O1 | 22.7% | 63.7% (active) | 65% (active) | 33.6% (active) |
| COc1cc(NCCCCCCN)c2ncccc2c1OC | 22.3% | 49% (active) | 43.6% (active) | -3% |
| COc1ccc(CNC(=O)c2sc(=O)n(Cc3ccc(-c4ccccc4)cc3)c2C)cc1OC | 26% | 37.7% | 42.5% | 31.6% (active) |
| Cc1ccccc1Nc1nc(-c2cccnc2)nc2ccccc12 | 2.04% | 41.5% (active) | 33.2% | -10.5% |
| C#CCN(C[C@@H]1[C@@H](OC(=O)NCC2CCCCC2)[C@@H](OC(=O)NCC2CCCCC2)Cn2c(=O)ccc(=O)n21)S(=O)(=O)c1ccc(C)cc1 | 38.3% (active) | 62.4% (active) | 74.5% (active) | 70.8% (active) |
| O=C(COc1ccc(Nc2ccccc2)cc1)Nc1ccncc1 | 19.2% | 52.8% (active) | 51.6% (active) | 41.4% (active) |
| O=[N+]([O-])c1cnccc1Nc1ccc(Cl)cc1 | 15.6% | 64.1% (active) | 60.5% (active) | 18.9% |
| CCOCC(=O)Nc1ccc(S(=O)(=O)NCCc2ccccc2)cc1 | 10.5% | 48.3% (active) | 43.2% (active) | 11.4% |
| COc1ccc(NC(=O)CSc2ccc3c(c2)OCCO3)cc1 | 2.27% | 63.5% (active) | 56.7% (active) | -4.1% |
| Cc1ccc(NC(=O)c2ccc([N+](=O)[O-])o2)c(C)c1 | 11.1% | 54.7% (active) | 54.6% (active) | -6.21% |
| CCOc1ccc(NC(=O)COC(=O)c2ncc(Cl)c(Cl)c2Cl)cc1 | 21.6% | 38.4% | 36.8% | -18.7% |
| Cc1ccc(SCc2ccc(C(=O)NCc3ccncc3)cc2)cc1 | -0.78% | 55.9% (active) | 53.1% (active) | -0.6% |
| COc1ccc(-n2c(N)c(C(=O)NCc3cccnc3)sc2=S)cc1 | 4.01% | 48.7% (active) | 50.4% (active) | -1.03% |
| COc1ccc(C2=Nn3c(nnc3-c3ccccc3OC)SC2)cc1OCC1CC1 | 49.1% (active) | 60.4% (active) | 62.8% (active) | 24.6% |
| O=C(Cc1c(Cl)cccc1Cl)Nc1ccncc1 | 16.9% | 53.1% (active) | 45.4% (active) | -10% |
| O=C(NCc1cccnc1)c1ccc([N+](=O)[O-])o1 | 16.3% | 62.7% (active) | 63.4% (active) | -3.23% |
| CCN1C(=O)c2cccc3c(S(=O)(=O)Nc4ccccc4O)ccc1c23 | 38.4% (active) | 34.1% | 36.2% | -88.6% |
| Cc1ccc(-c2csc(NC(=O)c3ccc([N+](=O)[O-])o3)n2)cc1 | 3.07% | 57.5% (active) | 54.4% (active) | -19.4% |
| COc1ccc(CN(C)C(=O)CCl)cc1 | 14.9% | 53.5% (active) | 52.9% (active) | -5.19% |
| COc1ccc(-c2cc(NC=O)c3ncc(-c4ccc(OC)c(OC)c4)n3c2)c(OC)c1 | 65.5% (active) | 53.5% (active) | 62% (active) | 2.18% |
| Cc1nnsc1S(=O)c1ccc(Br)cc1 (stereo not drawn) | 4.11% | 45.4% (active) | 44.9% (active) | 3.37% |
| O=C(Nc1nc2ccc(F)cc2s1)c1ccc([N+](=O)[O-])o1 | -101% | 0.34% | 10% | -93.2% |

Source: PubChem BioAssay
